Out of some 5,600 compounds screened, about 390 (7%) showed an effect of 50% or more. The list comes from a sample in which strong results are over-represented; it also holds similar structures and randomly drawn compounds.
These molecules were tested against T1, Protein deacetylase HDAC6 (Homo sapiens) (UniProt Q9UBN7). Details: at 10 µM.
T1 sequence (whole entry): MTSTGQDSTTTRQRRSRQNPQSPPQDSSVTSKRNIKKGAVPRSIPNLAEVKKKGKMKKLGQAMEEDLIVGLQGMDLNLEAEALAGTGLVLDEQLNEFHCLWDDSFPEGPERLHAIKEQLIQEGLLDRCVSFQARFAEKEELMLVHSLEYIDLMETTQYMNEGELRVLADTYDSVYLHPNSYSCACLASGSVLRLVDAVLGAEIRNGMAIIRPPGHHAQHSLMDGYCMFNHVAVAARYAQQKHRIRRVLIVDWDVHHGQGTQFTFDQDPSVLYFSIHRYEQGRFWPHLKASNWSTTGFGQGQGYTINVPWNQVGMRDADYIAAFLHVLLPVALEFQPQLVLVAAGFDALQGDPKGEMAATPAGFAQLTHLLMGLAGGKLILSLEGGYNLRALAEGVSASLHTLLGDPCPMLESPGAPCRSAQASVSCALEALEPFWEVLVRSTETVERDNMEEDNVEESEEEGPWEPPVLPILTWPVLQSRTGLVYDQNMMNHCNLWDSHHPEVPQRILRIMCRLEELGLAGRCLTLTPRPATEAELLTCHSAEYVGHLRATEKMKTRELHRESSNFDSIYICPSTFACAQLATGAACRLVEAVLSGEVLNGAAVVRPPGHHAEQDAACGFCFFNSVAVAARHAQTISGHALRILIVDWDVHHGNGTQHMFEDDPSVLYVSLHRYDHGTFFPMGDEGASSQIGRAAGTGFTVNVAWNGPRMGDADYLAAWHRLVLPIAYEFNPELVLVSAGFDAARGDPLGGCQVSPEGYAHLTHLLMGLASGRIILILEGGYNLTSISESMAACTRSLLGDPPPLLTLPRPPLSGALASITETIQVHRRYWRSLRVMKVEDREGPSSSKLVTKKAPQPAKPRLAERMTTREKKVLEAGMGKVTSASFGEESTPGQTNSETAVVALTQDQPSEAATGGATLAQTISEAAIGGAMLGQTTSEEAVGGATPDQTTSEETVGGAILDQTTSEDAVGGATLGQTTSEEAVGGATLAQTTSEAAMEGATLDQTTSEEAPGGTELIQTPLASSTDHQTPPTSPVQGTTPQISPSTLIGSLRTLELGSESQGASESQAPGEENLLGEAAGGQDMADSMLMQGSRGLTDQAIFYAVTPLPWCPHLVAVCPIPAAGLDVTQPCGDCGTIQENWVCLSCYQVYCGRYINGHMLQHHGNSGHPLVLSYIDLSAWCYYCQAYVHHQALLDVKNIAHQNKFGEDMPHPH

Q: How did the inhibition turn out when CCOC(=O)[C@@H](C)Oc1ccc(Oc2nc3ccc(Cl)cc3o2)cc1 was run?
A: 14.5%

Q: How did the inhibition turn out when O=C(O)[C@@H](c1ccc(OCc2ccc3ccccc3n2)cc1)C1CCCC1 was run?
A: 93.6%

Q: With O=C(O)CNC(=O)c1c(O)c2ccccc2n(Cc2ccccc2)c1=O as the molecule, how does the inhibition read?
A: 81.7%

Q: For Nc1nc(Nc2ccc3c(c2)CC[C@@H](N2CCCC2)CC3)nn1-c1cc2c(nn1)-c1ccccc1CCC2, which inhibition is on record?
A: 2.38%

Q: O=C(O)Cc1ccc2c(c1)C(=O)c1ccccc1CO2 was tested. Which inhibition did it give?
A: 75%

Q: With C[C@]12C=CC(=O)N[C@@H]1CC[C@@H]1[C@@H]2CC[C@]2(C)[C@@H](C(=O)Nc3cc(C(F)(F)F)ccc3C(F)(F)F)CC[C@@H]12 as the molecule, how does the inhibition read?
A: 34.1%

Q: Which inhibition does the source give for CN[C@@H]1Cc2cccc3[nH]c(=O)n(c23)C1 here?
A: 4.82%

Q: How did the inhibition turn out when O[C@@](Cc1nc(CC2(C(F)(F)F)CC2)c[nH]1)(c1ccc(-n2cccn2)cc1)C(F)(F)F was run?
A: -0.94%

Q: Which inhibition does the source give for N[C@@H](CC(=O)N1CCn2c(nnc2C(F)(F)F)C1)Cc1n[nH]c2c(F)c(F)ccc12 here?
A: 18.7%

Q: Which inhibition does the source give for Cc1ccc([N+](=O)[O-])cc1O here?
A: 25.1%

Q: How did the inhibition turn out when Cn1nnc(-c2ccc(-c3ccc(N4C[C@H](COP(=O)(O)O)OC4=O)cc3F)cn2)n1 was run?
A: -2.24%

Q: For COc1nc2ccc(Br)cc2cc1[C@@H](c1ccccc1)[C@@](O)(CCN(C)C)c1cccc2ccccc12, which inhibition is on record?
A: 73.7%

Q: Which inhibition does the source give for O=C(O)CC1CC(c2ccccc2)=NO1 (stereo not given) here?
A: 32.1%

Q: Nc1nc(NC2CC2)c2ncn([C@H]3C=C[C@@H](CO)C3)c2n1 was tested. Which inhibition did it give?
A: -5.79%

Q: With O=S(=O)(c1ccccc1F)N1CCOc2c(N3CCNCC3)cccc21 as the molecule, how does the inhibition read?
A: 3.08%

Q: For O=C(NCCN1CCN(c2ncccn2)CC1)C12CC3CC(CC(C3)C1)C2, which inhibition is on record?
A: -4.05%

Q: For CCCN(CCC)C(=O)Cc1c(-c2ccc(Cl)cc2)nc2ccc(Cl)cn12, which inhibition is on record?
A: -6.78%

Q: Which inhibition does the source give for O=C(Nc1ccccc1C(=O)Nc1ccc(CCO)cc1)c1ccc([N+](=O)[O-])cc1 here?
A: 78.3%

Q: CS(=O)(=O)CS(=O)(=O)OCCCl was tested. Which inhibition did it give?
A: 9.47%

Q: CC12CCC(=O)C=C1CCC1C2[C@@H](O)CC2(C)C1CC[C@]2(O)C(=O)COP(=O)(O)O (stereo not given in full) was tested. Which inhibition did it give?
A: 2.87%

Reference: ChEMBL document CHEMBL4808148, “HDAC6 screening dataset using tau-based substrate in an enzymatic assay yields selective inhibitors and activators” (2021)
